{"source": "PubChem BioAssay (EPA / NIEHS)", "note": "Where “and” joins values, the source holds several entries; their conditions need not be identical. Equal values may be shown once. Some structures have more than one record in an assay (separate samples or runs), and their calls can disagree. Calls of active or inactive are those of the source. Rule for the calls: active = hit-call score of the fitted dose curve at least 0.9, where 1 is the maximum; inactive = score below 0.9."}
{"experiment": "CCTE_Shafer_MEA_acute_per_network_burst_spike_number_mean: CCTE's Neural Acute Assay for Average Number of Spikes in a Network Burst, Shafer Lab (AID 2284019)", "protocol": "CCTE_Shafer_MEA_acute assay is conducted using Axion Biosystems 48 well microelectrode array (MEA) plates and Maestro recording system. Each well of the MEA plate contains a grid of 16 microelectrodes embedded in the culture surface. Electrically active cells, such as neurons, can be cultured over the electrodes, and electrical activity in these cells can be recorded extracellularly. The spontaneous firing of neurons is captured from each electrode on a microsecond timescale providing both temporally and spatially precise data. […] The CCTE_Shafer_MEA_acute assay uses primary cultures of rat cortical neurons. As these cultures mature over time, neural networks develop functional activity and form cohesive networks in which electrical activity can be highly coordinated. Baseline 40-minute recordings are made on days post-plating 13 or 15, followed by a secondary 40-minute recording after chemical exposure.CCTE_Shafer_MEA_acute_per_network_burst_spike_number_mean is a component of the CCTE_Shafer_MEA_acute assay. It measures the average number of spikes (action potential firings) in a network burst (temporally-clustered group of spikes across multiple electrodes) as the total number of spikes in a network burst divided by the number of network bursts during a recording in a microelectrode array (MEA) using Axion Biosystems Maestro 768 channel amplifier with the AxIS adaptive spike detector. The recordings before and after chemical treatment are used to calculate a percent change in the mean number of spikes in a network burst in each well.Data from the assay component CCTE_Shafer_MEA_acute_per_network_burst_spike_number_mean was analyzed into 1 assay endpoint. This assay endpoint, CCTE_Shafer_MEA_acute_per_network_burst_spike_number_mean, was analyzed in the negative analysis fitting direction relative to DMSO as the negative control and baseline of activity. Using a type of functional reporter, gain or loss-of-signal activity can be used to understand electrical activity.\nSpontaneous activity in the cortical cultures was recorded using an Axion Biosystems Maestro 768 channel amplifier and Axion Integrated Studios (AxIS) v1.8 (or later) software. The amplifier recorded from all channels simultaneously (gain = 1200 x; sampling rate = 12.5 kHz/channel): raw signals were filtered with a Butterworth band-pass filter (300-5000 Hz), which filters out slower local field potentials leaving only fast potentials, i.e., \"spikes\", arising from extracellular currents associated with action potentials (Pine 2006; Wheeler and Nam 2011). On-line spike detection of filtered signals was conducted with the AxIS adaptive spike detector, using a threshold of 8x the root mean squared (rms) noise on each channel. Any electrodes with rms noise levels greater than 5 uV were grounded (e.g., no data were recorded). Once grounded, an electrode was grounded for the duration of the experiment. All recordings were conducted at 37 C. Wells were deemed usable if on the day of the exposure >/= 10 electrodes were active (defined as >/= 5 spikes/min). On DIV 13 or 15, a minimum of three wells from one cortical culture preparation were treated with each compound (0.03-40 uM). Prior to recording baseline activity, each mwMEA plate was placed in the Maestro at 37 C and allowed to sit for 20 min while firing rates stabilized. Baseline activity (40 min) was recorded before the addition of each compound. An additional 40 min of spontaneous activity was recorded in the presence of each compound. Changes in network parameters relative to baseline were assessed following compound treatment."}
{"smiles": "CC[C@H](C)[C@H]1O[C@]2(C=C[C@@H]1C)C[C@@H]1C[C@@H](C/C=C(\\C)[C@@H](O[C@H]3C[C@H](OC)[C@@H](O[C@H]4C[C@H](OC)[C@@H](NC)[C@H](C)O4)[C@H](C)O3)[C@@H](C)/C=C/C=C3\\CO[C@@H]4[C@H](O)C(C)=C[C@@H](C(=O)O1)[C@]34O)O2", "AC50": "22.5 nM (active) and 1.91 µM (active)"}
{"smiles": "CC(C)[C@H](C(=O)O[C@H](C#N)c1cccc(Oc2ccccc2)c1)c1ccc(Cl)cc1", "outcome": "inactive"}
{"smiles": "O=C(O)c1cc(Oc2ccc(C(F)(F)F)cc2Cl)ccc1[N+](=O)[O-]", "outcome": "inactive"}
{"smiles": "CCOP(=S)(OCC)SCCSCC", "outcome": "inactive"}
{"smiles": "CC(C)=CC1C(C(=O)OCN2C(=O)C3=C(CCCC3)C2=O)C1(C)C", "note": "(stereo not given)", "outcome": "inactive"}
{"smiles": "CCc1cccc(C)c1N(C(=O)CCl)C(C)COC", "note": "(stereo not given)", "outcome": "inactive"}
{"smiles": "Cc1ccn2nc(S(=O)(=O)Nc3c(F)cccc3F)nc2n1", "outcome": "inactive"}
{"smiles": "CC(COc1ccc(Oc2ccccc2)cc1)Oc1ccccn1", "note": "(stereo not given)", "outcome": "inactive"}
{"smiles": "COc1cc(OC)nc(Sc2cccc(Cl)c2C(=O)O)n1", "outcome": "inactive"}
{"smiles": "CN1COCN(Cc2cnc(Cl)s2)C1=N[N+](=O)[O-]", "outcome": "inactive"}
{"smiles": "C[Si](Cn1cncn1)(c1ccc(F)cc1)c1ccc(F)cc1", "outcome": "inactive"}
{"smiles": "O=[N+]([O-])c1cc(C(F)(F)F)c(Cl)c([N+](=O)[O-])c1Nc1ncc(C(F)(F)F)cc1Cl", "AC50": "0.321 µM (active)"}
{"smiles": "N#CSCSC#N", "outcome": "inactive"}
{"smiles": "CSC1=N[C@@](C)(c2ccccc2)C(=O)N1Nc1ccccc1", "outcome": "inactive"}
{"smiles": "CCOP(=S)(OCC)Oc1ccc2c(C)c(Cl)c(=O)oc2c1", "AC50": "1.99 µM (active)"}
{"smiles": "COP(=O)(NC(C)=O)SC", "note": "(stereo not given)", "outcome": "inactive"}
{"smiles": "FC(F)C(F)(F)OCC(Cn1cncn1)c1ccc(Cl)cc1Cl", "note": "(stereo not given)", "outcome": "inactive"}
{"smiles": "CCc1cnc(C2=NC(C)(C(C)C)C(=O)N2)c(C(=O)O)c1", "note": "(stereo not given)", "outcome": "inactive"}
{"smiles": "CNC(=O)ON=C(SC)C(=O)N(C)C", "outcome": "inactive"}
{"smiles": "Nc1c(Cl)cc([N+](=O)[O-])cc1Cl", "outcome": "inactive"}
{"smiles": "CCCOCC(=Nc1ccc(Cl)cc1C(F)(F)F)n1ccnc1", "AC50": "0.943 µM (active)"}
{"smiles": "CCOP(=O)(NC(C)C)Oc1ccc(SC)c(C)c1", "note": "(stereo not given)", "outcome": "inactive"}
{"smiles": "CC(C)N(C(=O)SCC(Cl)=C(Cl)Cl)C(C)C", "outcome": "inactive", "AC50": "5.79 µM (active)"}
{"smiles": "C#CCC1=C(C)C(OC(=O)C2C(C=C(C)C)C2(C)C)CC1=O", "note": "(stereo not given)", "outcome": "inactive"}
{"smiles": "CCOC(=O)CC(SP(=O)(OC)OC)C(=O)OCC", "note": "(stereo not given)", "outcome": "inactive"}
{"smiles": "CON=C(C(=O)OC)c1ccccc1CON=C(C)c1cccc(C(F)(F)F)c1", "outcome": "inactive"}
{"smiles": "CC1=NNC(=O)N(/N=C/c2cccnc2)C1", "outcome": "inactive"}
{"smiles": "CN(C)[C@@H]1C(=O)C(C(N)=O)=C(O)[C@@]2(O)C(=O)C3=C(O)c4c(O)cccc4[C@@](C)(O)[C@H]3[C@H](O)[C@@H]12", "outcome": "inactive"}
{"smiles": "COP(=O)(OC)C(O)C(Cl)(Cl)Cl", "note": "(stereo not given)", "AC50": "15 µM (active)"}
{"smiles": "CN(C)NC(=O)CCC(=O)O", "outcome": "inactive"}
{"smiles": "CCOP(=S)(Oc1cnc(C(C)(C)C)nc1)OC(C)C", "note": "(stereo not given)", "AC50": "20 µM (active)"}
{"smiles": "C=C(C)[C@H]1Cc2c(ccc3c2O[C@@H]2COc4cc(OC)c(OC)cc4[C@@H]2C3=O)O1", "outcome": "inactive"}
{"smiles": "CC(=NC#N)N(C)Cc1ccc(Cl)nc1", "outcome": "inactive"}
{"smiles": "C[N+]1(C)CCCCC1", "outcome": "inactive"}
